Experimental findings from PubChem BioAssay (NCI) are described below.

Compounds without any hit were thinned out: in the full panel of roughly 79,000, 15% have a hit. Values without a mark were called inactive. Activity calls are given as the source filed them. No stated cut-off is given here; in the data, active means growth inhibition above about 70%; inactive means the rest.

Assay [1] is described as follows: NCI Yeast Anticancer Drug Screen. Data for the rad50 strain (AID 155).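 Further: 0% = growth of vehicle-only cultures of the same strain.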 To be noted: S. cerevisiae rad50 strain growth inhibition; at 50.0 µM; stronger effect = higher value. The essentials: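 Vehicle-treated cultures provide the reference for the growth inhibition reported for compound-exposed, repair-deficient yeast.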
Assay [2] in a line: NCI Yeast Anticancer Drug Screen. Data for the mec2-1 strain (AID 157). To be noted: S. cerevisiae mec2-1 strain, at 50.0 µM, stronger effect = higher value. The essentials: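 Test agents were screened against the mec2-1 yeast strain, with defined DNA repair or cell cycle alteration. Growth was scored as inhibition against vehicle-only controls.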
Assay [3] in a line: NCI Yeast Anticancer Drug Screen. Data for the sgs1 mgt1 strain (AID 161).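 Further: 0% = growth of cultures given vehicle only.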 Particulars: S. cerevisiae sgs1 mgt1 strain, at 50.0 µM, stronger effect = higher value. The essentials: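 Inhibition of yeast growth, normalised to vehicle-treated controls, is reported for a strain bearing genetic alterations in DNA damage repair.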
Assay [4] in a line: NCI Yeast Anticancer Drug Screen. Data for the cln2 rad14 strain (AID 165).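 Further: 0% = growth equal to vehicle treated cultures.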 To be noted: S. cerevisiae cln2 rad14 strain, at 50.0 µM, stronger effect = higher value. The essentials: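 Growth of compound-exposed yeast (cln2 rad14 genotype) measured and expressed as inhibition relative to vehicle.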
Assay [5] can be described thus: NCI Yeast Anticancer Drug Screen. Data for the bub3 strain (AID 167). To be noted: S. cerevisiae bub3 mutant strain, at 50.0 µM, stronger effect = higher value. The essentials:
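Mutant yeast screening strain plus compound; vehicle-treated cultures serve as the 0% inhibition reference.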

Assay [6] can be described thus: NCI Yeast Anticancer Drug Screen. Data for the mlh1 rad18 strain (AID 175). Particulars: S. cerevisiae mlh1 rad18 strain growth inhibition; at 50.0 µM; stronger effect = higher value. The essentials:
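In this whole-cell yeast screen, a strain with altered DNA damage repair is challenged with compound, and its growth is measured against matched vehicle-treated controls.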

On to `CC(=O)Nc1cc(C)c(C(=O)OC(=O)c2cc(C)c(NC(C)=O)cc2C)cc1C`, for which the growth inhibition in assay [1] was 22.4%; in assay [2], -10.1%; in assay [3] it was 5.1%; in assay [4], -57.6%; in assay [5], -0.85%; in assay [6], 6.2%.
`Nc1cccc2ccc(S(=O)(=O)O)cc12`: the growth inhibition in assay [1] was -3.05%; in assay [2], -9%; in assay [3], -24.4%; in assay [4], -13.8%; in assay [5], -9.9%; in assay [6], 8.85%.
On to `CC1CCC2(CC1)OC(C)C(C)O2` (stereo not given), for which the growth inhibition in assay [1] is 20.1%; in assay [2], -2.4%; in assay [3], 4.9%; in assay [4] it was -34.6%; in assay [5], 28.8%; in assay [6], 10.7%.
As for `Nc1ccc(S(=O)(=O)n2cccc2)cc1`, the growth inhibition in assay [1] was -8.9%; in assay [2] it was 1.2%; in assay [3] it was -19.9%; in assay [4], -6.4%; in assay [5] it was -9.25%; in assay [6], -10.5%.
As for `NC(CSSCC(N)=NC1CCCCC1)=NC1CCCCC1`, the growth inhibition is 6.5% in assay [1]; 3.4% in assay [2]; 13% in assay [3]; 7.35% in assay [4]; -1.45% in assay [5]; 20% in assay [6].
In the case of `COC(=O)C1=C(O)c2cc(-c3ccccc3)c(-c3ccccc3)c(C#N)c2NC(=O)C1`, the growth inhibition in assay [1] is 32.5%; in assay [2], 23.9%; in assay [3] it was 12.9%; in assay [4], 11.1%; in assay [5], -4.25%; in assay [6] it was 30.4%.
Turning to `CC(=O)NCCc1ccc(OCc2ccccc2)cc1`, the growth inhibition in assay [1] was -7.15%; in assay [2], 2.25%; in assay [3], 3.7%; in assay [4] it was -51.5%; in assay [5], -19.4%; in assay [6], -1.45%.
On to `O=[N+]([O-])c1ccc(CS(=O)(=O)O)cc1`, for which the growth inhibition is 6.25% in assay [1]; -9.05% in assay [2]; -6.4% in assay [3]; -15.1% in assay [4]; 8.8% in assay [5]; -5.6% in assay [6].
Consider `N=C(Oc1ccccc1)c1ccccc1`, for which the growth inhibition in assay [1] is -1.95%; in assay [2], -22.3%; in assay [3] it was -12.6%; in assay [4] it was -28.7%; in assay [5] it was -13.1%; in assay [6], 6.45%.
For `CCN(CC)CCOc1cc(C(C)C)ccc1C`, the growth inhibition in assay [1] is 76% (active); in assay [2] it was 63.5%; in assay [3] it was 63.5%; in assay [4], 76.2% (active); in assay [5], 40.5%; in assay [6], 78.2% (active).
As for `Cc1ccc(N=C2C(=Nc3ccc(C)cc3)N(c3ccc(C)cc3)C(=S)N2C(=O)c2ccccc2)cc1`, the growth inhibition in assay [1] is -5.4%; in assay [2], -27.1%; in assay [3], 7.9%; in assay [4], 26.3%; in assay [5] it was -29.6%; in assay [6], -13.1%.
As to `O=c1ccc2c([nH]1)CCCC2`, the growth inhibition was -8.25% in assay [1]; -8.25% in assay [2]; -30.9% in assay [3]; 1.35% in assay [4]; -9.15% in assay [5]; 0.55% in assay [6].
In the case of `CC(=O)NCCCCNS(=O)(=O)c1ccc(C)cc1`, the growth inhibition in assay [1] is -16.1%; in assay [2], -3.15%; in assay [3], -17.4%; in assay [4] it was -6.1%; in assay [5], -0.7%; in assay [6], 5.1%.
Consider `CC(=O)OC(C)=O`, for which the growth inhibition is -20.2% in assay [1]; 9.9% in assay [2]; 8% in assay [3]; -33% in assay [4]; 7.55% in assay [5]; -16.4% in assay [6].
In the case of `CN(Cc1cnc2nc(N)nc(N)c2n1)c1ccc(C(=O)NC(CCC(=O)NC(CCC(=O)O)C(=O)O)C(=O)O)cc1` (stereo not given), the growth inhibition in assay [1] was 34.7%; in assay [2], 20.6%; in assay [3], 32.8%; in assay [4], 13.5%; in assay [5], 33.5%; in assay [6], 36.2%.
Take `Cc1cccc2c(=O)[nH]c(=O)[nH]c12`: the growth inhibition in assay [1] was -14.2%; in assay [2] it was -12.2%; in assay [3] it was -2.15%; in assay [4], -58.8%; in assay [5] it was -4.4%; in assay [6], -20.1%.
Turning to `CCOC(=O)/C(=N\O)C(C)(C)c1ccnc2ccccc12`, the growth inhibition in assay [1] was -4%; in assay [2], 0.6%; in assay [3] it was -10.9%; in assay [4] it was 4.05%; in assay [5] it was -5%; in assay [6], 4.7%.
Regarding `CC(C)=CCNC(N)=O`, the growth inhibition in assay [1] was 4.95%; in assay [2], -3.8%; in assay [3], -10.5%; in assay [4], 11%; in assay [5], 7.4%; in assay [6], 2.15%.
As for `COc1cc(Nc2nc3ccc(C(F)(F)F)cc3nc2-c2ccccc2)cc(OC)c1OC`, the growth inhibition was 0.05% in assay [1]; 4.2% in assay [2]; -36% in assay [3]; -12.2% in assay [4]; -9.3% in assay [5]; -22.9% in assay [6].
Turning to `CCCCCCCCCCCCCCCC(=O)NOCc1cscn1`, the growth inhibition is -0.8% in assay [1]; -29.1% in assay [2]; -3.25% in assay [3]; -22.1% in assay [4]; -12.8% in assay [5]; 6.1% in assay [6].
